The values that follow come from PubChem BioAssay.

SMILES strings stand for the structures. Values without a mark were called inactive. How the calls were made is not given here.

L-lactate dehydrogenase (Plasmodium falciparum (isolate CDC / Honduras)), sequence (Q27743 whole entry, looked up): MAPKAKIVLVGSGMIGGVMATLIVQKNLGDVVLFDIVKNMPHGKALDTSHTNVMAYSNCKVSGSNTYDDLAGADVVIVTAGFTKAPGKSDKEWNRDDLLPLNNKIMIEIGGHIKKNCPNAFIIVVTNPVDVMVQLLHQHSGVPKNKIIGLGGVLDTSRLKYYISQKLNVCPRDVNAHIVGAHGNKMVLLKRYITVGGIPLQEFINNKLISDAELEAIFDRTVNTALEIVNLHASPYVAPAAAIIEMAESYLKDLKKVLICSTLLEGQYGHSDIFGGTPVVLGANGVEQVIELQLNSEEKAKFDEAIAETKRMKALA

The experiment addresses L-lactate dehydrogenase (Plasmodium falciparum (isolate CDC / Honduras)) (UniProt Q27743). Nature of the experiment: PfLDH activity inhibition – cell lysate, 3D7 strain, counter-screen for P. falciparum growth inhibition project (AID 2304).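 Further: 0% = vehicle and 100% = reference inhibitor.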 The following applies: P. falciparum 3D7 crude extract, LDH APAD/NBT absorbance; at 2 µM; active compounds read high.
A word on the inhibition: it is the relative decrease from the control value, in per cent. Turning to `CN1CCN(c2ccnc3cc4c(cc23)N(C(=O)Nc2ccc3c(c2)CCCC3=O)CC4)CC1`, the inhibition is -5%.
For `CCCCOC(=O)NCCCC[C@H](NC(=O)OC(C)(C)C)C(=O)N[C@H](C(=O)OC(c1ccccc1)c1ccccc1)[C@H]1O[C@@H](n2ccc(=O)[nH]c2=O)[C@@H]2OC(C)(C)O[C@@H]21` the value was 4%; for `COCCNCc1ccc(-c2cccc(CNc3ccc(OC)cc3)c2)cc1`, -1%.
For `Cc1ccc(NC(=O)c2ccc3ncccc3c2)cc1OC1CCN(Cc2ccc(F)cc2)C1` (configuration not stated) the value was 3%; for `Cc1ccc(CCC(C)NCC(O)c2cccc(Cl)c2)cc1` (configuration not stated), -4%.
Under `CCCNC(=O)Nc1cc2cc(-c3cccc(CN4CCCCC4)c3)ccc2n2c(C)nnc12` stands 0%.
On to `CCC[C@@H]([C@@H](CC1CCCCC1)C(=O)N[C@@H](CCCCNS(C)(=O)=O)C(=O)Nc1nccs1)N(O)C=O`, for which the inhibition is -1%.
Take `COc1cc(O)c2c(=O)c(OC)c(-c3cccc(Cl)c3OC3O[C@H](CO)[C@@H](O)[C@H](O)[C@H]3O)oc2c1OC` (some centres not stated): the inhibition is -2%.
Under `Nc1nc(N)c2cc(NC(=O)c3ccc(Cl)c(Cl)c3)ccc2n1` stands 1%; under `CN1CCN(CC2(Nc3nccc(NCCc4cn(C)c5ccccc45)n3)CCCCC2)CC1`, 2%; under `COc1cc(Cc2cnc(N)nc2N)cc(OCCCCCC(=O)O)c1OC`, -4%.
Under `Cc1cc(-c2cccc(CNCc3ccccc3)c2)ccc1S(=O)(=O)NCCN1CCCC1` stands 1%; under `CC1CN(Cc2cccc(C#N)c2)CCN1c1ccc(NC(=O)c2cccs2)cc1` (configuration not stated), 5%.
Regarding `Cc1cc(N[C@@H](Cc2ccccc2)C(=O)NCc2cccc(F)c2)nc(NCCCOC(C)C)n1`, the inhibition was -2%.
Take `O=C(Nc1ccccc1Oc1ccccc1)NC1CCN(c2ccnc3cc(Cl)ccc23)C1` (configuration not stated): the inhibition is 0%.
Under `CCCOc1ccc(CCCON2C(N)=NC(N)=NC2(C)C)cc1` stands 0%.
Under `CC(=O)NC(c1cccs1)c1cc(Cl)c2cccnc2c1O` (configuration not stated) stands -2%.
As for `CC(Nc1ncc(-c2ccsc2)c(-c2nccs2)n1)c1ccc2c(c1)OCCO2` (configuration not stated), the inhibition is 2%.
Under `O=C(/C=C/c1ccc(Cl)c(Cl)c1)NCCCCCN1CCC(NC(=O)Nc2ccc(OC(F)F)cc2)CC1` stands 6%.
With `O=C(Nc1ccc(OC2CCN(Cc3ccsc3)C2)c(Cl)c1)c1ccsc1` (configuration not stated), the inhibition is 0%.
For `CCn1c(-c2nc(-c3ccc4c(c3)OCO4)cnc2N)nc2cnccc21` the value was -7%.
Under `Cc1cc(-c2ccc3c(c2)CCN(CCCOc2ccc4c(c2)CCN4C(=O)/C=C/c2ccccc2Cl)CC3)no1` stands 1%; under `O=C(c1ccc(Cl)cc1)N1CCCC(C(=O)N(Cc2nnc(-c3ccccc3Cl)o2)C2CC2)C1` (configuration not stated), 0%.
For the compound `O=C(CNC(=O)c1ccc(O)cc1)Nc1cccc(-c2cccc(-c3nc4ccc(C(F)(F)F)cc4[nH]3)c2)c1`, the inhibition was 5%.
For `O=c1cc(N2CCNCC2)c(Cl)nn1Cc1ccc(NS(=O)(=O)c2ccc(Oc3ccccc3)cc2)cc1` the value was -6%.
Regarding `Cc1ccc(O)cc1Nc1ccnc2ccc(-c3csc(CNCCN4CCOCC4)n3)cc12`, the inhibition is -2%.
For the compound `CN(C)CCNc1ncnc2c1[nH]c1ccc(Cl)cc12`, the inhibition was 4%.
Under `CCc1ccc(CN2CCC(NC(=O)c3ccc(-c4ccc(N(C)C)cc4)s3)CC2)cc1` stands -4%; under `Nc1ccc(Nc2ccnc3ccc(C(F)(F)F)cc23)cc1O`, 5%.
`O=C(Nc1ccc(Oc2ccccc2)cc1)N1CCC(CCN2CCC(c3c[nH]c4ccccc34)CC2)CC1`: the inhibition is 7%.
For the compound `CN1CCC(NCc2ccc(-c3ccc(C(F)(F)F)cc3)cc2)CC1`, the inhibition was 5%.
Under `O=C(/C=C/c1ccc(Cl)c(Cl)c1)NCCCCCCN1CCCN(C(=O)Nc2ccc(C(F)(F)F)cc2)CC1` stands -8%; under `COc1ccccc1NC(=O)NC1CCN(CCCCCNC(=O)/C=C/c2ccc(Cl)c(Cl)c2)CC1`, -1%.
For `Oc1cccc(Nc2nc(NCc3ccco3)c3ccccc3n2)c1` the value was 0%; for `COCCNC(=O)c1ccc(OC2CCN(Cc3ccc(F)c(F)c3)CC2)c(Cl)c1`, -2%; for `O=C(Nc1cccc(-c2ccc(-c3nc4ccccc4[nH]3)cc2)c1)c1cccnc1`, -5%.
For `Cc1ccccc1C1CCN(C2CCC(NC(=O)c3cc(-c4ccc(Cl)cc4)cs3)CC2)CC1` (configuration not stated) the value was -2%.
